Results filed as inconclusive are left out. Entries that show only a call come without a potency. Active and inactive are the calls of the source. Calls come from the whole dose curve; as a rule, active = well fitted cell-killing curve with a large enough effect; inconclusive = small, poorly fitted or top-dose-only effect, or effect the other way; inactive = no such curve, though single readings can be large or run the other way.
Experiment: Quantitative High-Throughput drug screen in 47 multiple myeloma cell lines against the NCATS MIPE library collection: FR4_PLB cell viability assay (AID 1918924; note: nearly all actives have a fitted effect of over 35% in size)
Conditions: FR4_PLB myeloma cells viability, CellTiter-Glo ATP, 48 h; series mostly up to 45.8 µM
From the text: PI: Beverly A. Mock Ph.D.
Laboratory of Cancer Biology and Genetics,
Center for Cancer Research, National Cancer Institute,
National Institute of Health, Bethesda, Maryland
Drug resistance and disease progression are common in multiple myeloma (MM) patients, underscoring the need for new therapeutic combinations. […] We hypothesized that effective combinations would reduce MYC expression and enhance p16 activity. […] These preclinical data identify potentially useful drug combinations for evaluation in drug-resistant MM and reveal potential mechanisms of combined drug sensitivity.
Described herein is the primary MIPE qHTS used to cherrypick compounds. Validated compounds were then further tested for potential synergistic activiy.
[1] Peat TJ, Gaikwad SM, Dubois W, Gyabaah-Kessie N, Zhang S, Gorjifard S, Phyo Z, Andres M, Hughitt VK, Simpson RM, Miller MA, Girvin AT, Taylor A, Williams D, D'Antonio N, Zhang Y, Rajagopalan A, Flietner E, Wilson K, Zhang X, Shinn P, Klumpp-Thomas C, McKnight C, Itkin Z, Chen L, Kazandijian D, Zhang J, Michalowski AM, Simmons JK, Keats J, Thomas CJ, Mock BA. Drug combinations identified by high-throughput screening promote cell cycle transition and upregulate Smad pathways in myeloma. Cancer Lett. 2023 Aug 1;568:216284. doi: 10.1016/j.canlet.2023.216284. Epub 2023 Jun 24. PMID: 37356470; PMCID: PMC10408729.
SEQUENCE No. (e.g., 1, 2, 3, etc.); […] (e.g., Cells, Incubation, Reagent, etc.); VALUE and DESCRIPTION.
1; Cells; 5 uL; white, solid bottom 1536-well Greiner assay plate.
2; Compounds; 23 nL; Kalypsis pin tool (Wako USA) equipped with a 1536-well pin head to transfer to the assay plates.
3; Incubation; 48 hours; 37C incubation.
4; Reagent;5uL; CellTiter Glo (Promega).
5; Detector; 425V; Luminescence; Viewlux PerkinElmer.
NOTES (numbers refer to Sequence numbers above)
1. The cell-based screening methods employed in this study were like those previously published. Briefly, the corresponding myeloma cell lines were screened in 1,536-well plates with 500 cells, 5-uL per well for inhibition of cell viability (assessed by measuring ATP levels with CellTiterGlo).
2. NCATS MIPE 4.0 library of approved and investigational drugs were added using the Kalypsis pin tool. Wells treated with DMSO only for 100% viability and media only wells for 0% viability were used as controls.
3. The assay plates were covered and incubated for 48 hours in a 37C, 5% CO2 incubator with controlled humidity.
4. After 48 hours, CellTilter-GloTM luminescent substrate mix (Promega) reagent was added to the assay plate and plates we incubated for 5 min at room temperature.
5. Signal was measured as median relative luminescence units on a ViewLux (PerkinElmer) multiplate reader.
[1] Heske CM, Davis MI, Baumgart JT, Wilson K, Gormally MV, Chen L, Zhang X, Ceribelli M, Duveau DY, Guha R, Ferrer M, Arnaldez FI, Ji J, Tran HL, Zhang Y, Mendoza A, Helman LJ, Thomas CJ. Matrix Screen Identifies Synergistic Combination of PARP Inhibitors and Nicotinamide Phosphoribosyltransferase (NAMPT) Inhibitors in Ewing Sarcoma. Clin Cancer Res. 2017 Dec 1;23(23):7301-7311. doi: 10.1158/1078-0432.CCR-17-1121. Epub 2017 Sep 12. PMID: 28899971; PMCID: PMC6636827.
Potency is the fitted concentration of half-maximal effect.

SMILES	Potency
CC(=O)Oc1ccccc1C(=O)O	inactive
NNCCc1ccccc1	6.62 µM (active)
COc1ccc(CCN2CCN(CCCc3ccccc3)CC2)cc1OC	inactive
Nc1cccc(S(=O)(=O)N2CCCN(S(=O)(=O)c3ccc4c(c3)OCCO4)CC2)c1	inactive
COc1ccc2nc(S(=O)Cc3ncc(C)c(OC)c3C)[nH]c2c1 (stereo not given)	inactive
Cc1cc2c(F)c(Oc3ncnn4cc(OC[C@@H](C)O)c(C)c34)ccc2[nH]1	inactive
O=C1CCc2cc(OCCCCc3nnnn3C3CCCCC3)ccc2N1	inactive
COc1ccc(COc2cc3oc(=O)c4cc(C(C)O)ccc4c3cc2OC)cc1 (stereo not given)	13.2 µM (active)
Cc1c(CN2CCN(C(=O)C(C)C)CC2)sc2c(N3CCOCC3)nc(-c3cnc(N)nc3)nc12	0.0833 µM (active)
CCOc1ccn(-c2ccc(F)cc2)c(=O)c1C(=O)Nc1ccc(Oc2ccnc(N)c2Cl)c(F)c1	18.7 µM (active)
Cc1oncc1C(=O)Nc1ccc(C(F)(F)F)cc1	inactive
Cc1cn[nH]c1	0.0526 µM (active)
COCCNCCCn1c(C(=O)CF)c(-c2ccc(C)cc2)c2c(N)ncnc21	13.2 µM (active)
CCn1c(-c2nonc2N)nc2cnc(Oc3cccc(NC(=O)c4ccc(OCCN5CCOCC5)cc4)c3)cc21	14.8 µM (active)
COc1ccccc1-c1cccc(-c2c(O)c3cc(C#N)c(Cl)cc3[nH]c2=O)c1	inactive
Cc1[nH]c(=O)c(C#N)cc1-c1ccc2nccn2c1	inactive
C[C@]1(c2nc3c(C(N)=O)cccc3[nH]2)CCCN1	inactive
NS(=O)(=O)c1cc2c(cc1Cl)NC=NS2(=O)=O	inactive
Cn1cnc([N+](=O)[O-])c1Sc1ncnc2nc[nH]c12	0.418 µM (active)
O=C(C=Cc1ccc(/C=C/C(=O)Nc2ccc(C3=NCCN3)cc2)cc1)Nc1ccc(C2=NCCN2)cc1	inactive

SMILES	Potency
CC(C)OC(=O)C1=CN(C(=O)c2ccc(F)c(F)c2)CC(C)(C)c2c1[nH]c1ccccc21	inactive
O=C(c1cc(Cc2n[nH]c(=O)c3ccccc23)ccc1F)N1CCN(C(=O)C2CC2)CC1	inactive
CCOc1ccc(Cc2cc([C@@H]3O[C@H](CO)[C@@H](O)[C@H](O)[C@@H]3O)ccc2Cl)cc1	inactive
CCCC(CCC)C(=O)O	inactive
OC[C@H](Cc1ccccc1)Nc1nc(Oc2ccc3c(c2)CCC3)nc2c1ncn2Cc1ccc(-c2ccccc2)cc1	inactive
O=C(O)CCc1ccc(NCc2cccc(Oc3ccccc3)c2)cc1	inactive
O=C1CCCC2=C1C(c1[nH]ncc1Cl)N=C(Nc1nc3ccccc3o1)N2 (stereo not given)	inactive
NC(=O)c1ccc(I)c([N+](=O)[O-])c1	inactive
Cn1cc(-c2ccc3nnc(C(F)(F)c4ccc5ncccc5c4)n3n2)cn1	inactive
Cc1n[nH]c(C)c1Cc1sc2c(c1C(=O)N1C[C@H](O)CO1)c(=O)n(C)c(=O)n2CC(C)C	inactive
Cc1c(C)c2c(c(C)c1O)CCC(C)(COc1ccc(CC3SC(=O)NC3=O)cc1)O2 (stereo not given)	inactive
Cc1cc(SCc2sc(-c3ccc(C(F)(F)F)cc3)nc2C)ccc1OCC(=O)O	inactive
NC(=O)C1CCCc2c1[nH]c1ccc(Cl)cc21 (stereo not given)	inactive
O=C(Nc1ccc(F)c(C(F)(F)F)c1)Nc1nnc(-c2ccncc2)s1	3.32 µM (active)
CCn1c(-c2nonc2N)nc2c(C#CC(C)(C)O)ncc(OC[C@H]3CCCNC3)c21	14.8 µM (active)
CCCCCCCc1ccc(CCc2cccc(O)c2C(=O)O)cc1	inactive
S=C(NCc1ccc2c(c1)OCO2)N1CCN(c2ncnc3c2oc2ccccc23)CC1	27 µM (active)
C1COC(NC(C2CC2)C2CC2)=N1	inactive
COc1cccc2cc(-c3nc(C4CCC(C(=O)O)CC4)n4ncnc(N)c34)[nH]c12 (stereo not given)	0.187 µM (active)
O=c1ncn2nc(Sc3ccc(F)cc3F)ccc2c1-c1c(Cl)cccc1Cl	inactive

— PubChem BioAssay (NCATS)
